Screening results from PubChem BioAssay.
SENP8 block-1 = SENP8 protease inhibition; purified SENP8, Z-RLRGG-aminoluciferin cleavage, luminescence; inhibition, % at 10 µM; 1.2% of 330,000 active; AID 2540; in the data active = inhibition above about 50%
Target sequence (Q96LD8 whole entry, looked up): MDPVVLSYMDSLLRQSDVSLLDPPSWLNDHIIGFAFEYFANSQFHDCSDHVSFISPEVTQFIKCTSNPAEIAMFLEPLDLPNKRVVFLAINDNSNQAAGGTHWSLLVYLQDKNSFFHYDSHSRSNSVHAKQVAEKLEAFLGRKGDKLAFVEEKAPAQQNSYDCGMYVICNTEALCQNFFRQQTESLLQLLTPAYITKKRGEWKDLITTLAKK
TRAIL sens C8 = sensitizes caspase-8 expressing cells to TRAIL. inhibition (viability loss, TRAIL sensitization), % at 10 µM. AID 624354. NB7+C8 cells + TRAIL, ATPlite viability luminescence. 1% of 360,000 active;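 active = compounds causing at least 50% loss of cell viability in the single-dose screen, relative to plate controls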
SENP6 block = inhibitors of human SENP6 protease; Recombinant SENP6 catalytic domain, aminoluciferin luminescence; inhibition, % at 10 µM; 1.8% of 330,000 active;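 active = inhibition above about 50% at the single tested dose, limit read from the data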;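 also: plate controls were DMSO wells with enzyme for no effect and DMSO wells lacking enzyme for full effect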
SENP7 inh = SENP7 protease inhibition; 1.5% of 330,000 active; Q9BQF6; inhibition, % at 5 µM; AID 434973; recombinant SENP7, Z-RLRGG-aminoluciferin luminescence, 40 min;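 active = inhibition above about 50% at the single test dose, limit read from the data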;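 also: plate controls were DMSO with enzyme for no effect and no enzyme buffer wells for full effect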
Target sequence (Q9BQF6 706-1050 limits assumed): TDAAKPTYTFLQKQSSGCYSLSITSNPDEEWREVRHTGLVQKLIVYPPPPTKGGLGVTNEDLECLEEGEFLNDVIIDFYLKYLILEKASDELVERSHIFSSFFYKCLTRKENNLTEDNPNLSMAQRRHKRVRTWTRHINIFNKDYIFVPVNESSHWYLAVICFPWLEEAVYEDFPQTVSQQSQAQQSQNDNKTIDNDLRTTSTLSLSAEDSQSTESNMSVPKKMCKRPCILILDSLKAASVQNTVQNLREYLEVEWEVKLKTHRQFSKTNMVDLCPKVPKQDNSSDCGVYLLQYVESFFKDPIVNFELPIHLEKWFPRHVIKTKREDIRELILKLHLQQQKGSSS
PPC-1+TRAIL kill = kills PPC-1 cancer cells in the presence of TRAIL; PPC-1 cells + TRAIL, ATPLite viability luminescence; cell killing (% activity), % at 4 µM or 5 µM; 0.41% of 220,000 active; AID 1443;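 active = cell killing above 50% in the first pass at 4 µM, then a duplicate retest at 5 µM averaging 50% or more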;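 also: plate controls were cells with TRAIL plus DMSO for no effect and medium-only wells lacking cells for full effect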
SENP8 block-2 = inhibitors of human SENP8 protease | recombinant SENP8, Nedd8 substrate fluorescence | inhibition, % at 20 µM | 0.64% of 360,000 active | AID 602440 | Q96LD8; in the data active = inhibition mostly above about 40%, no sharp cut-off; inactive = mostly below about 27%
SENP8 conf-1 = confirmation of human SENP8 protease inhibitors; shares compounds with SENP7 inh; Recombinant SENP8, Z-RLRGG-aminoluciferin luminescence, 60 min; inhibition, % at 12.5 µM; 40% of 6,200 active; AID 488912;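 active = mean inhibition across replicates above about 50%, limit read from the data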
SENP6 confirm = confirmation of human SENP6 protease inhibitors; shares compounds with SENP7 inh; recombinant SENP6, Z-RLRGG-aminoluciferin luminescence; inhibition, % at 12.5 µM; 58% of 6,200 active; AID 488915
SENP7 conf = confirmation of human SENP7 protease inhibitors. shares compounds with SENP7 inh. recombinant SENP7, Z-RLRGG-aminoluciferin luminescence, 40 min. inhibition, % at 12.5 µM. 69% of 6,200 active
Casp3 SENP sel = selectivity test for SENP inhibitors: human caspase-3 inhibition. shares compounds with SENP7 inh. purified caspase-3, Z-DEVD-aminoluciferin luminescence, 60 min. inhibition, % at 12.5 µM. 60% of 6,200 active. AID 488918;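 active = mean inhibition above about 50%, limit read from the data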;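 also: plate controls were enzyme with DMSO for no effect and wells without caspase-3 for full effect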
SENP luc ctr = luminescence interference (SENP counter-screen). inhibition, % at 12.5 µM. Pre-incubated SENP8/Z-RLRGG-aminoluciferin, luciferase luminescence interference. AID 488919. 39% of 6,200 active. shares compounds with SENP7 inh;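 active = mean inhibition above about 50% when retested at one dose, limit read from the data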;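 also: plate controls were DMSO wells with completed reaction for no effect and substrate without enzyme for full effect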
SENP8 conf-2 = SENP8 (human) inhibition, single concentration confirmation; inhibition, % at 25 µM; 15% of 1,400 active; shares compounds with SENP8 block-2; purified SENP8, Nedd8-AMC/pro-Nedd8 cleavage fluorescence, 30 min; AID 624319; in the data active = inhibition mostly above about 39%, no sharp cut-off; inactive = mostly below about 34%
* = called active by the depositor; / = no result shown. Sampled rows, rich in hits. Any-hit rate of the full collection: about 3%.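 The calls were made as follows, unless noted: active = mean inhibition above about 50% in the one-dose retest (limit read from the data); inactive = the rest.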

SMILES | SENP8 block-1 | TRAIL sens C8 | SENP6 block | SENP7 inh | PPC-1+TRAIL kill | SENP8 block-2 | SENP8 conf-2 | others
[N-]=[N+]=NCCN1CCC(O)CCC1=O (centres undefined) | -4 | -9 | -3 | -4 | / | 6 | /
CC(=O)O[C@@]12CO[C@@H]1C[C@H](O)[C@@]1(C)C(=O)[C@H](O)C3=C(C)[C@@H](O)C[C@@](O)([C@@H](OC(=O)c4ccccc4)C12)C3(C)C (some centres undefined) | 2 | 22 | 3 | -2 | / | 58* | 20
CC(C)N(Cc1ccco1)/N=C/c1c(O)n(Cc2ccccc2)c(=O)[nH]c1=O | -11 | 18 | -14 | 10 | 15 | 20 | /
O=[N+]([O-])c1ccc(N2CCCC2)c2ccncc12 | 18 | -2 | 60* | 47 | 14 | 53* | 20 | SENP8 conf-1=7;SENP6 confirm=10;SENP7 conf=14;Casp3 SENP sel=9;SENP luc ctr=6
CC(C)COC(=O)c1ccccc1C(=O)OCC(C)C | -2 | -9 | -16 | 1 | 8 | 48* | 8
COC(=O)C1=C(c2ccc(C(C)=O)cc2)C[C@@H]2CC[C@H]1N2C(=O)NCc1ccc2c(c1)OCO2 | -4 | 7 | -12 | 5 | / | -11 | /
COC(=O)C(O)(c1c[nH]c2ccccc12)C(F)(F)F (centres undefined) | -1 | 9 | -11 | 7 | -2 | 18 | /
CC=C(C)C1(CCC)C(=O)NC(=S)NC1=O | / | 3 | / | / | / | 17 | /
CCn1c(O)c(N=Nc2ccc(S(=O)(=O)N3CCOCC3)cc2)c(=O)n(CC)c1=S | -5 | 16 | -15 | 8 | -2 | 40* | 19
COc1cc(C)c(CN2CC=C(c3ccc(F)cc3)CC2)cc1C | -5 | 6 | 6 | 9 | / | 43* | 7
CCCCCCn1c(N)c(C(=O)NCCN2CCOCC2)c2nc3ccccc3nc21 | 7 | -14 | 36 | 22 | 13 | -432 | /
COc1ccc(SCC2CN(C)CCC2c2ccc(F)cc2)cc1 (centres undefined) | -2 | 3 | -15 | -3 | / | 14 | /
Cn1c(=O)[nH]c2nncnc2c1=O | 6 | 7 | 11 | 18 | / | 78* | 90*
CC(C)Oc1ccc(C2(C#N)CC[N+](C)(C)CC2)cc1 | 1 | -1 | -6 | 1 | 1 | 3 | /
COC(=O)C1=C(c2c(C)noc2C)C[C@@H]2CC[C@H]1N2C(=O)NCCNC(C)=O | -1 | -8 | -12 | 5 | / | 1 | /
C[C@]12C[C@H](O)[C@@H](O)C[C@@H]1CC[C@@H]1[C@@H]2CC[C@]2(C)C(=O)CC[C@@H]12 | / | -2 | / | / | / | 49* | 6
COc1cc2c(c(OC)c1OC)-c1ccc(O)c(=O)cc1[C@@H](N)CC2 | 0 | 12 | -8 | 7 | / | 53* | -12
C=CCc1ccc(OC)cc1 | -10 | -1 | -3 | 2 | / | 50* | -5
CN1CCN(c2ccc([N+](=O)[O-])cc2Cl)CC1 | 2 | -16 | 15 | 8 | -4 | 18 | /
COc1ccc(C(=O)O)cc1OC | / | -9 | / | / | / | 45* | 14
Cc1nn(C)cc1/C=C1/CC2C3CC=C4CC(O)CCC4(C)C3CCC2(C)C1=O (centres undefined) | -2 | -18 | -2 | -18 | / | 47* | 10
O=C(c1c[nH]cc1-c1ccccc1)c1cccc2ccccc12 | 3 | -8 | 7 | 8 | 8 | 46* | 4
CC1CCN(CC#CCOc2ccc(Cl)cc2)CC1 | 1 | -3 | 5 | 1 | / | 13 | /
O=[N+]([O-])c1ccc(N2CCNCC2)cc1N1CCCCCC1 | -4 | -3 | -11 | -1 | 4 | 48* | 13
CCOc1ccc2nc(N=Nc3c(O)[nH]c(=S)[nH]c3=O)sc2c1 | 6 | 5 | 13 | 6 | 3 | 40* | 2
SMILES | SENP8 block-1 | TRAIL sens C8 | SENP6 block | SENP7 inh | PPC-1+TRAIL kill | SENP8 block-2 | SENP8 conf-2 | others
CCCCC1(CCCC)C(=O)NC(=Nc2cccc(C)c2)NC1=O | -10 | -3 | -3 | 1 | 13 | 21 | /
COc1cc(CN2CC=C(c3ccc(F)cc3)CC2)cc(OC)c1 | -11 | 2 | -11 | -10 | / | 15 | /
CC1CN(c2ccc([N+](=O)[O-])cc2Cl)CCN1 (centres undefined) | -6 | -6 | 10 | 2 | 6 | 32* | 14
CC(C)(C)C(=O)N1Cc2cc(N3CCOCC3)ccc2-n2nncc2C1 | / | 22 | / | / | / | -2 | /
CC1CN1P1(=O)OCC(C)([N+](=O)[O-])CO1 (centres undefined) | / | -4 | / | / | / | 1 | /
Cc1c(N=Nc2c(O)[nH]c(=S)[nH]c2=O)c(=O)n(-c2ccccc2)n1C | -5 | 7 | 3 | 10 | 18 | 22 | /
CC(C)[C@H](NC(=O)N1C[C@H]2C[C@@H](C1)c1cccc(=O)n1C2)C(=O)Nc1ccccc1F | -1 | 0 | -8 | -3 | / | 47* | 13
C[C@@H]1CN([C@@H](C)CO)C(=O)CCCn2nncc2CO[C@@H]1CN(C)C(=O)Oc1cccc2ccccc12 | / | -4 | / | / | / | 7 | /
Cc1cccc(N=C2c3cc([N+](=O)[O-])ccc3-c3c2cc([N+](=O)[O-])cc3[N+](=O)[O-])c1 | / | 29 | / | / | / | 94* | 23
COC1=CC(=O)OC(CCc2ccc3c(c2)OCO3)C1 (centres undefined) | / | -36 | / | / | / | 40* | -2
O=[N+]([O-])c1cccc(NP(=O)(Oc2ccccc2)Oc2ccccc2)c1 | -1 | -4 | -9 | 0 | / | 21 | /
COC(=O)C(O)(c1c(C)[nH]n(-c2ccccc2)c1=O)C(F)(F)F (centres undefined) | 6 | -9 | 27 | 24 | 10 | 63* | 87*
Clc1cccc(NC2=NCCS2)c1 | / | -12 | / | / | / | 20 | /
COC(=O)C1=COC(C)C2CN3CCc4c([nH]c5cc(OC)ccc45)C3CC12 (centres undefined) | / | -11 | / | / | / | -52 | /
CCOC(=O)Cn1cc([N+](=O)[O-])nc1[N+](=O)[O-] | 10 | 7 | -1 | 15 | -4 | 56* | 24
